In PubChem BioAssay (NCATS):
Values joined by “and” are separate entries in the source; they are usually repeats but may differ in a detail not shown here. Equal values may be shown once. Inconclusive results are not listed. Active and inactive are the calls of the source. Calls follow the shape of the dose curve; as a rule, active = well fitted cell-killing curve with a large enough effect; inconclusive = small, poorly fitted or top-dose-only effect, or effect the other way; inactive = no such curve, though single readings can be large or run the other way.

Experiment: Viability qHTS for spleen associated tyrosine kinase inhibitor (SYKi) drug resistant MV4-11 cells (AID 1963824); also: nearly all actives have a fitted effect of over 35% in size
Details: SYKi-resistant MV4-11 viability, CellTiter-Glo, 72 h; series mostly up to 45 µM; viability, % of control: at the top concentration
Excerpt: Department of Medicine, Hematology/Oncology
University Hospital Frankfurt, Germany.
Trials have shown promising clinical activity of the selective SYK inhibitor entospletinib in patients with high expressing HOXA9/MEIS1 acute leukemias. As the development of resistance mechanisms is a common problem in the use of targeted drugs, we performed a chemical library screen to identify drug sensitivities in SYK inhibitor resistant AML cells. […] Glucocorticoids are potent immunosuppressants which work in part by inhibiting the transcription of cytokine genes.
Described herein is a viability screen to look for activity in the SYK inhibitor drug resistant cell line against four NCATS compound libraries (MIPE 5.0, NPC, NPACT, and Kinase) totaling 11372 compounds. Active hits were reacquired for confirmation and further secondary assay testing.
SEQUENCE No. (e.g., 1, 2, 3, etc.); […] (e.g., Cells, Incubation, Reagent, etc.); VALUE; DESCRIPTION.
1; Media; 2uL; white, solid-bottom Corning assay plate.
2; Compounds; 23nL; Echo acoustic dispenser.
3; Cell; 5uL; 500 cells per well.
4: Incubation; 72hr; 37 C, 5% CO2, 95% humidity.
5; Reagent; 3uL; CellTiter-Glo reagent (Promega).
6; Incubation; 10min; room temperature.
7; Detection; Luminescence; ViewLux plate reader (PerkinElmer).
NOTES (numbers refer to Sequence numbers above
1. Quantitative high-throughput screening (qHTS) of small molecule compounds was conducted on drug resistant SYKi MV4-11 cell line.
2. Twenty-three nanoliter of small molecule compounds were added to each assay plates using the Echo acoustic dispenser (Beckman Coulter).
3. Cells were seeded into the assay plates at a final density of 500 cells in 5uL of media per well using the Multidrop Combi dispenser.
4. Plates were covered with stainless steel gasketed lids and incubated for 72 hours at standard cell culture conditions.
5. Viability was assessed by adding 3uL of CellTiter-Glo detection reagent (Promega).
6. Plates were covered with gasket lids and incubated for 10 minutes at room temperature.
7. Luminescence was measured on a ViewLux plate reader (PerkinElmer).
Potency is read from the fitted curve at half-maximal effect.

Compound	viability, % of control	Potency
CC(C)c1cc(C(=O)N2CC[C@@H](NC(=O)C3CC3)C2)n[nH]1	54.6% (inactive)	
C[C@@H]1O[C@@H](O[C@H]2[C@H](O[C@H]3[C@H](O[C@H]4CC[C@@]5(C)C(CC[C@]6(C)C5CC=C5[C@@H]7CC(C)(C)C[C@@H](O)[C@]7(C)CC[C@]56C)C4(C)C)O[C@H](C(=O)O)[C@@H](O)[C@@H]3O)O[C@H](C(=O)O)[C@H](O)[C@@H]2O)[C@H](O)[C@H](O)[C@H]1O (stereo not given in full)	89.8% [at 9.25 µM] (inactive)	
COc1ccc(-c2oc3c(CC=C(C)C)c(O)cc(O)c3c(=O)c2O)cc1		13.2 µM (active)
COc1cc(N)c(Cl)cc1C(=O)NC[C@@H]1CCN2CCC[C@@H]12	95.3% (inactive)	
COC(=O)c1cccnc1	87.2% (inactive)	
CC1(C)C[C@H](O)C[C@@]2(C)[C@H]1[C@H](O)C=C1COC(=O)[C@@]12O	73.7% (inactive)	
CNC(=O)[C@H](Cc1ccccc1)NC(=O)[C@H](CC(C)C)[C@H](CSc1cccs1)C(=O)NO		2.95 µM (active)
CC/C=C/C(O)C(O)C1=C(C)C(=O)C2(O1)C(=O)NC(OC)(C(=O)c1ccccc1)C2O (stereo not given)	96.5% [at 17.3 µM] (inactive)	
O=C1CC[C@@H](C(=O)N2CSC[C@H]2C(=O)O)N1	90.2% (inactive)	
Nc1ncnc2c1ncn2Cc1c(F)cccc1Cl	63.5% (inactive)	
CC1(C)[C@@H](O[C@H]2O[C@H](C(=O)O)[C@@H](O)[C@H](O)[C@H]2O[C@@H]2O[C@H](C(=O)O)[C@@H](O)[C@H](O)[C@H]2O)CC[C@]2(C)[C@H]3C(=O)C=C4[C@@H]5C[C@@](C)(C(=O)O)CC[C@]5(C)CC[C@@]4(C)[C@]3(C)CC[C@@H]12	91.6% [at 17.3 µM] (inactive)	
COc1ccc(OC)c(-c2nnc3ccc(-c4ccc(OC)c(O[C@@H]5CCOC5)c4)nn23)c1		2.95 µM (active)
CC(C)(NS(=O)(=O)c1ccc2c(Cl)cnc(N=C(N)N)c2c1)C(=O)O	106% (inactive)	
CC1=CC(=O)C(=C(C)C)CC2C1CCC2(C)O (stereo not given)	89.9% (inactive)	
Cc1c(C(=O)NCCCO)cnn1-c1nc(-c2cccc(C(F)(F)F)c2)cs1		14.6 µM (active)
Nc1ccc(O)cc1	62.1% (inactive)	
Fc1ccc(N2CCCCC2)c(NC(=S)c2ccncc2)c1		9.2 µM (active)
Cc1cc(F)c(C(=O)Nc2cccc(-c3nncn3C(C)C)n2)cc1-n1cnc(C2CC2)c1		5.25 µM (active)
Cc1c(CN2CCN(C(=O)C(C)O)CC2)sc2c(N3CCOCC3)nc(-c3cnc(N)nc3)nc12 (stereo not given)		0.366 µM (active)
CC(C)c1cc2c(N3CCN(C4=NCC(C)(C)S4)CC3)ncnc2s1		5.8 µM (active)

Compound	viability, % of control	Potency
NC(=O)c1ncn([C@@H]2O[C@H](CO)[C@@H](O)[C@H]2O)c1O		inactive
COc1ccc(-c2ccc3c(N4CCOC[C@@H]4C)nc(N4CCOC[C@@H]4C)nc3n2)cc1CO		0.148 µM (active)
CC(=O)N[C@H]1CCN(c2ccc(C3=NOC(CN[S+](=O)([O-])C(C)C)C3)cc2F)C1 (stereo not given in full)		13 µM (active)
CC(=O)O[C@@H]1CC(C)=C2[C@H]1[C@H](C)CC[C@H]2/C=C(\C)C(=O)O		16.4 µM (active)
O=C(Oc1cccc2cccnc12)c1ccccc1	5.94% (inactive)	
COc1nc(C)cnc1NS(=O)(=O)c1cccnc1-c1ccc(-c2nnco2)cc1	93.7% (inactive)	
CC1=CC(=O)CC(C)(C)[C@@]1(O)/C=C/C(C)O[C@@H]1O[C@H](CO)[C@@H](O)[C@H](O)[C@H]1O (stereo not given in full)	109% [at 17.3 µM] (inactive)	
COc1cc(N2CCC(N3CCN(C)CC3)CC2)ccc1Nc1ncc(Cl)c(Nc2ccccc2S(=O)(=O)C(C)C)n1		116 nM (active) and 209 nM (active)
CNC(C)C(=O)NC(C(=O)N1CCCC1C(=O)Nc1cccc2ncccc12)C(C)C (stereo not given)		11.6 µM (active)
CC(=O)c1ccc2c(c1)c1cc(C(C)=O)ccc1n2CCNC(C)C		0.525 µM (active)
Cc1ccc(NC(=O)c2ccc(CN3CCN(C)CC3)cc2)cc1Nc1nc(-c2cccnc2)cs1		13 µM (active) and 13.2 µM (active)
CC(=O)C1=CCC2C3CCC4CC(O[C@@H]5O[C@H](CO)[C@@H](O[C@@H]6O[C@@H](C)[C@H](O)[C@@H](O)[C@H]6O)[C@H](O)[C@H]5O[C@@H]5O[C@H](CO)[C@@H](O)[C@H](O)[C@H]5O)CCC4(C)C3CCC12C (stereo not given in full)	97.2% [at 17.3 µM] (inactive)	
CC(C)C(=O)Nc1ncc(-c2cc(C(F)F)nn2-c2c(Cl)cccc2Cl)s1		13 µM (active)
CO[C@]1(NC(=O)CSC(F)F)C(=O)N2C(C(=O)O)=C(CSc3nnnn3CCO)CO[C@H]21		5.8 µM (active)
COc1ccccc1C(=O)Nc1cc2c(cc1N1CCNC[C@H]1C)n(C)c(=O)n2C		11.8 µM (active)
Cc1cnc(NC(=O)C2=C(O)c3ccccc3S(=O)(=O)N2C)s1		inactive
COc1cc(C(=S)N2CCOCC2)ccc1O	79.8% (inactive)	
CC1=CC(=O)C(=C(C)C)CC2C(C)(O)CCC12O (stereo not given)	92.1% (inactive)	
COc1cc(Nc2c(C#N)cnc3cc(OCCCN4CCN(C)CC4)c(OC)cc23)c(Cl)cc1Cl		944 nM (active) and 1.16 µM (active) and 590 nM (active)
Cc1cc(Nc2cc(CN3CCOCC3)c3nc(C)c(Cc4ccc(Cl)cc4F)n3n2)n[nH]1		259 nM (active) and 235 nM (active)
